Reference: PubChem BioAssay (Tox21)
Records with an inconclusive call do not appear. Active and inactive are the calls of the source. Calls come from the whole dose curve; as a rule, active = well fitted cell-killing curve with a large enough effect in the repeat runs; inconclusive = weak or mixed curves, or effect the other way; inactive = flat fitted curve, though single readings scatter.
% is set by controls: 0 for no effect and ±100 for the full control effect.

Test: qHTS assay to identify small molecule agonists of the constitutive androstane receptor (CAR) signaling pathway - cell viability counter screen (AID 1224836); note: nearly all actives have a fitted effect of over 45% in size
Details: HepG2-CYP2B6-hCAR viability, CellTiter-Fluor, 23 h, PK11195 added to every well; series mostly up to 92.4 µM
From the text: U.S. Tox21 Program National Center for Advancing Translational Sciences [NCATS] NIH Chemical Genomics Center [NCGC] U.S. Environmental Protection Agency [EPA] National Institutes of Environmental Health Sciences [NIEHS] National Toxicology Program [NTP] U.S. Food and Drug Administration [FDA] Tox21 Assay Overview: The constitutive androstane receptor (CAR) is a nuclear receptor which regulates multiple drug metabolizing enzymes (DMEs) and transporters. Activating CAR will generally increase the transcription and subsequent translation of CYP2B6 and CYP3A4. These two DMEs represent about 50% of the drug metabolizing potential in the body. […] Recently, there have also been studies performed indicating CARs role in energy metabolism and cancer therapy. Therefore, inducing CARs activity could have a potential effect on diabetes and cancer. Identifying environmental toxins and compounds which modulate CAR, through the use of the Tox21 10K compound collection, will be an important step in determining the toxicity and potential therapeutic effects these factors will have on the human body. To differentiate true CAR agonists from cytotoxic substances, the assay is multiplexed with a cell viability assay.
Tox21 Assay Protocol Summary: A double-stable (hCAR and CYP2B6-2.2kb) transfected cell line, derived from human hepatoma (HepG2) cells, was utilized for the duration of the quantitative high-throughput screens. The HepG2-CYP2B6-hCAR cells were dispensed at 2500 cells/4 uL/well in 1536-well white solid bottom plates using a Multidrop Combi. After the assay plates were incubated at 37 C/5% CO2 for 4 hrs, 23 nL of compounds at 15 concentrations (from 5-48 columns) or positive control (from 1 to 4 columns) were transferred to the assay plates using a Pintool station. One uL of PK11195 (final concentration = 0.75 uM) was added, using a Flying Reagent Dispenser, inside each well. After a 23 hr incubation period at 37 C/5% CO2, 1 uL of CellTiter-Fluor reagent was added into each well of the assay plates using a Flying Reagent Dispenser. The fluorescence intensity in the plates was then measured using a ViewLux plate reader.
For `CCCCc1ccc(Cl)cc1`, the outcome was “inactive”.
In the case of `O=C1Nc2ccccc2C1=O`, the outcome is reported as “inactive”.
In the case of `C[C@]12C=CC(=O)C=C1[C@@H](F)C[C@@H]1[C@@H]2[C@@H](O)C[C@@]2(C)[C@H]1CC[C@]2(O)C(=O)CO`, the outcome is reported as “inactive”.
In the case of `CC(C)(Sc1cc(C(C)(C)C)c(O)c(C(C)(C)C)c1)Sc1cc(C(C)(C)C)c(O)c(C(C)(C)C)c1`, the outcome is reported as “inactive”.
In the case of `CNCCc1ccccn1`, the outcome is reported as “inactive”.
With `O=C(O)CCCCCCCCCC(=O)O` the outcome was “inactive”.
In the case of `COc1cc2nc(N3CCN(C(=O)C4CCCO4)CC3)nc(N)c2cc1OC` (stereo not given), the outcome is reported as “inactive”.
For `O=C(O)P(=O)(O)O`, the outcome was “inactive”.
With `CC(C)(C)C(=O)CCc1ccc(Cl)cc1` the outcome was “inactive”.
For `CCCC(C)C(O)CC` (stereo not given), the outcome was “inactive”.
For `CCCCCCC(O)CO` (stereo not given), the outcome was “inactive”.
For `C/C(=N\O)c1ccc(OCC(=O)N2CCCCC2)cc1`, the outcome was “inactive”.
With `Cc1cc(=O)oc2cc(O[C@@H]3SC[C@@H](O)[C@H](O)[C@H]3O)ccc12` the outcome was “inactive”.
For `N[C@H]1C(O)O[C@H](CO)[C@@H](O)[C@@H]1O` (stereo not given in full), the outcome was “inactive”.
With `C=CCCCCCCCCCCCCCC` the viability change, negative = cytotoxic was 7.15% [at 19 µM] (inactive).
In the case of `COC(=O)c1cc(Cl)c(NC(C)=O)cc1OC`, the outcome is reported as “inactive”.
In the case of `CC(C)c1cc(C(C)C)cc(C(C)C)c1`, the outcome is reported as “inactive”.
For `CCCCCCCC(=O)N(C)C`, the outcome was “inactive”.
In the case of `CCCCN(CCCC)CCCCCCN(CCCC)CCCC`, the outcome is reported as “inactive”.
For `C=COCCCCO`, the outcome was “inactive”.
With `O=CN1CCCCC1` the outcome was “inactive”.
For `COCCCOc1cc(C[C@@H](C[C@H](N)[C@@H](O)C[C@H](C(=O)NCC(C)(C)C(N)=O)C(C)C)C(C)C)ccc1OC`, the outcome was “inactive”.
For `CCCCCCCCCCCCCC(=O)OCC`, the outcome was “inactive”.
With `CCCCCCCCOCCC#N` the outcome was “inactive”.
With `Clc1ccc2c(c1)Nc1ccccc1S2` the outcome was “inactive”.
In the case of `C=CCOC(=O)CCCCCCCC`, the outcome is reported as “inactive”.
For `CC(C)OCCO`, the outcome was “inactive”.
For `C=CC(=O)CC`, the outcome was “inactive”.
In the case of `O=S(=O)(O)c1ccc(Cl)cc1`, the outcome is reported as “inactive”.
In the case of `CC(C)OC(=O)C(C(=O)OC(C)C)=C1SC=CS1`, the outcome is reported as “inactive”.
In the case of `COc1cc(OC)cc(OC)c1`, the outcome is reported as “inactive”.
For `CC12CCCC=C1C(=O)OC2=O` (stereo not given), the outcome was “inactive”.
For `CCCC(=O)C(CC)Sc1ccoc1C` (stereo not given), the outcome was “inactive”.
With `CC(=O)OC1CCC(C(C)(C)C)CC1` (stereo not given) the outcome was “inactive”.
With `CC(C)(C)C(=O)NCCCC(=O)O` the outcome was “inactive”.
In the case of `CCCc1ccc(O)c(OC)c1`, the outcome is reported as “inactive”.
With `N#Cc1cc(NC(=O)C(=O)O)c(Cl)c(NC(=O)C(=O)O)c1` the outcome was “inactive”.
In the case of `NCC1CCC(C(=O)Oc2ccc(CCC(=O)O)cc2)CC1` (stereo not given), the outcome is reported as “inactive”.
For `O=P(O)(O)C(O)(Cc1cccnc1)P(=O)(O)O`, the outcome was “inactive”.
With `CC(=O)OCC(=O)[C@@]1(O)CC[C@H]2[C@@H]3CCC4=CC(=O)C=C[C@]4(C)[C@H]3[C@@H](O)C[C@@]21C` the outcome was “inactive”.
